Source: PubChem BioAssay
HepG2 tox: counter-screen for TGF-b inhibitors: cytotoxicity in HepG2 cells; 410,000 tested, 0.76% active; HepG2 CAGA-GFP viability, ATP luminescence, 18 h; Potency, µM (titrated, usually from 46.1 µM), for the others: at the top dose activity change, negative = cytotoxicity, usual class: cytotoxic
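CellTiter-Glo luminescence gave cytotoxicity after 18 hours at 37 degrees C. The cells were HepG2 CAGA-GFP in 1% FBS DMEM, stimulated with 500 pg/mL TGF-beta after compound addition. %Activity was normalised to no-cell wells (complete cell-killing) and DMSO (no toxicity), and curves were fitted and classified.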
ATXN2 expr inh: reduces ATXN2 reporter expression in HEK-293 cells | Potency, µM (titrated, usually from 57 µM), for inactives: at the highest dose activity change, negative = inhibition, actives largely listed as inhibitors | 360,000 tested, 0.72% active | HEK-293 ATXN2-luciferase reporter, luminescence, 24 h | AID 1745845; also: % is scaled to controls: 0 for no effect and ±100 for the full control effect; nearly all actives have a fitted effect of over 55% in size
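ATXN2-luciferase reporter cells (luciferase flanked by upstream and downstream ATXN2 gene portions) were treated 24 h at 37 °C with compounds at up to 57 uM. SteadyGlo luminescence gave expression; GF-AFC fluorescence gave viability.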
HT1080-NT tox: kills 2HG-producing HT-1080-NT fibrosarcoma cells | Potency, µM (titrated, usually from 46.1 µM), inactives show at the top dose activity, negative = less viability, actives largely listed as cytotoxic | HT-1080-NT fibrosarcoma viability, CellTiter-Glo ATP luminescence, 48 h | 360,000 tested, 1.6% active | AID 686970;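 also: NT is the 2HG producing partner of a matched IDH1 knockdown line; 0% = DMSO-treated cells and -100% = media-only wells without cells; nearly all actives have a fitted effect of over 55% in size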
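Viability by CellTiter-Glo luminescence after 48 h compound exposure at 37C of HT-1080-NT cells (750/well, RPMI, 5% FBS). % activity scaled between DMSO wells and medium-only wells, then curve-fitted and categorized by curve class.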
TGFb SMAD3 inh: blocks TGF-b signaling. HepG2 CAGA-GFP TGF-b/SMAD3 reporter, GFP fluorescence, 18 h; TGF-beta stimulated, 500 pg/mL final. Potency, µM (top dose mostly 46.1 µM), without a hit: at the top dose activity, negative = inhibition, actives largely listed as inhibitors. 410,000 tested, 1.2% active; also: % is scaled to controls: 0 for no effect and ±100 for the full control effect; nearly all actives have a fitted effect of over 65% in size
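First, reporter cells (HEPG2 CAGA-GFP) rested 2 h at 37 degrees C. Next, compounds were pinned in and TGF-beta added to 500 pg/mL final. After 18 h, GFP was imaged per cell and summed per well.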
HT1080 IDH1KD tx: HT-1080 IDH1 knockdown cell toxicity (counter line). HT-1080 IDH1 knockdown viability, ATP luminescence, 48 h. Potency, µM (doses to about 46.1 µM), inactives show at the highest dose activity, negative = toxicity, usual class: cytotoxic. 360,000 tested, 2% active. AID 686971;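 also: 0% = DMSO wells and -100% = cell-free medium wells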
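IDH1KD HT-1080 cells, 750/well, RPMI + 5% FBS; compound pinned after 2 h settling; 48 h, 37 °C; CellTiter-Glo luminescence; % activity normalised to DMSO and no-cell wells; curves fitted, classed by r2 and efficacy.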
S2 tox: viability counter-screen for ATXN expression inhibitors. S2 cells (HEK-293 line with an ATXN2-luciferase reporter) viability, CellTiter-Fluor protease fluorescence, 24 h. Potency, µM (highest dose often 56.7 µM), actives largely listed as cytotoxic. 400,000 tested, 0.49% active; also: nearly all actives have a fitted effect of over 40% in size
An asterisk follows results filed as active; i = inactive; ? = inconclusive; · = not tested or not shown; [ ] = another dose, or the depositor's remark. Rows were chosen to be rich in hits. Some 3.8% of all compounds tested hit in one or more screens of this group. Calls follow the shape of the dose curve; as a rule, active = well fitted curve in the direction sought with a large enough effect; inconclusive = small, poorly fitted or top-dose-only effect, or another doubt; inactive = no such curve, though single readings can be large; an effect the other way counts as inactive or inconclusive. Potency is read from the fitted curve at half-maximal effect.

SMILES	HepG2 tox	ATXN2 expr inh	HT1080-NT tox	TGFb SMAD3 inh	HT1080 IDH1KD tx	S2 tox
O=C(NCc1ccccc1)c1noc2c1CCCC2	-14%	14%	?	34%	?	i
NNC(=O)c1[nH]c2ccc(Br)cc2c1-c1ccccc1	-27%	-34%	9.2µM*	?	15µM*	?
CCc1ccc(CNC(=O)CN2C(=O)CCn3nc(-c4cn(C)c5ccccc45)cc32)cc1	-2%	-8%	·	-6%	·	i
Cc1[nH]n(-c2ccccc2)c(=O)c1C=Nc1cccc2cccnc12	-29%	?	-21%	?	?	i
C(=N\NC1=Nc2cccc3cccc1c23)/c1ccccn1	1%	·	-20%	2µM*	?	?
Cc1ccccc1Nc1c(-c2ccccn2)nc2ccccn12	-67%	·	?	?	?	?
Cc1cc(C)cc(-n2cnc3cc(C(=O)NCCc4ccccc4)ccc32)c1	-20%	·	·	?	·	·
COc1ccc2c(c1)c(C(=O)N/N=C/c1ccc(Br)cc1)c(C)n2C	-13%	?	?	-29%	18µM*	?
Cc1ccc2c(C)ccnc2c1	-18%	·	·	?	·	·
CCOc1cccc(N)c1	-1%	9%	17%	-2%	-5%	i
COc1ccc(OC)c(-c2ccnc(-n3ncc(C(=O)N(C)CCc4ccccn4)c3C)n2)c1	·	·	·	·	·	i
O=C(C=Cc1ccccn1)c1ccccc1	10µM*	?	?	6.3µM*	10µM*	·
COc1ccc(CC(N)c2csc(Nc3nc(C)cnc3C)n2)cc1 (stereo not drawn)	-25%	-8%	?	-2%	?	i
O=S1(=O)c2ccccc2N(Cc2cccc(F)c2)c2ccccc21	-8%	-16%	·	-11%	·	i
Cc1cc(C)c(S(=O)(=O)Nc2ccc3c(c2)CCC3)c(C)c1	-87%	?	23µM*	18µM*	?	i
CN(C)CCN(C)Cc1ccccc1Sc1cccc2ccccc12	-110%	25µM*	?	?	?	20µM*
CCCCCNC(=O)N1CCC(CN(Cc2ccc(Cl)cc2)Cc2ccc([N+](=O)[O-])s2)C1 (stereo not drawn)	·	27µM*	·	·	·	·
COCCNC(=S)N/N=C(\C)c1ccc(Cl)c(Cl)c1	-58%	15%	11%	8.9µM*	11%	i
CC[n+]1ccccc1/C=C1\Sc2ccc(C)cc2N1C	-64%	4µM*	23µM*	?	9.2µM*	?
CCCCOc1ccc(N=Cc2cccs2)cc1	7%	10%	3%	11%	-4%	i
C=C(C)COc1ccc(-c2n[nH]c(C)c2-c2ccc(OC)c(OC)c2)c(O)c1	-49%	-15%	4.1µM*	?	1.5µM*	i
COc1cc(C(=O)NN=Cc2ccc(N(C)C)cc2)cc(OC)c1OC	-3%	·	3.7µM*	-25%	2.9µM*	i
Cc1cccc(C)c1NC(=O)C(c1ccc(-c2ccccc2)cc1)n1c(=O)c(-c2cc3ccccc3[nH]2)nc2ccccc21 (stereo not drawn)	·	·	-3%	·	-13%	·
COc1ccc(CCN2C(=O)CSC2=Nc2ccc(C(C)C)cc2)cc1OC	-11%	-47%	?	?	5.8µM*	i
COc1cc(/C=C2/SC(=O)NC2=O)ccc1OCc1ccccc1	-22%	18%	23µM*	?	?	i
SMILES	HepG2 tox	ATXN2 expr inh	HT1080-NT tox	TGFb SMAD3 inh	HT1080 IDH1KD tx	S2 tox
CCCn1c(=O)n(C)c(=O)c2c(SCC(=O)Nc3cc(C)on3)nc(C(C)(C)C)nc21	-89%	-27%	-24%	18µM*	-21%	?
CC(C)c1c(C(=O)NCC2(N3CCOCC3)CCCC2)cnn1-c1nccc(-c2cccs2)n1	·	·	·	·	·	i
O=C(c1ccc(Cl)c(Cl)c1)N1CCC(=O)N(C(COCc2cccc(C(F)(F)F)c2)Cc2ccccc2)CC1 (stereo not drawn)	-27%	?	?	?	?	?
O=C(Cc1ccc(S(=O)(=O)N2CCOCC2)s1)Nc1cc(C(F)(F)F)cc(C(F)(F)F)c1	-83%	?	?	18µM*	?	?
Cc1cccc(OCc2n(CC(=O)OC3CC(C)CCC3C(C)C)c3ccccc3[n+]2C)c1 (stereo not drawn)	20µM*	?	18µM*	16µM*	8.2µM*	·
COc1cc(Nc2ncc3c(n2)CCN(C(=O)Nc2ccc(C(C)C)cc2)C3)cc(OC)c1OC	-22%	?	21µM*	?	18µM*	i
N#CC1=C(N)C2=CCCC[C@H]2[C@H](c2cccc(F)c2)C1(C#N)C#N	1%	-10%	?	?	16µM*	i
CCOC(=O)c1nc(NNC(=O)c2ccc([N+](=O)[O-])cc2)sc1C	-55%	?	?	?	7.3µM*	?
Cc1ccc(NC(=O)CCCCCN2C(=O)c3ccccc3C2=O)nc1	-2%	?	7%	10%	5%	i
O=Cc1cc2ccccc2nc1SCCCF	-1%	-19%[11.3 µM]	16µM*	-13%	7.3µM*	i
O=C(CC(=O)Nc1cccc(F)c1)Nc1cccc(F)c1	20%	18%	-1%	-6%	-11%	i
CCCC(=O)N1CCN(c2ccc(NC(=O)c3ccc(Br)o3)cc2)CC1	-2%	13%	19%	-2%	9%	i
CC(C)(C)c1ccc(-n2nc(C#N)c(Cl)cc2=O)cc1	6.3µM*	?	7.3µM*	7.1µM*	3.3µM*	·
CCCOCc1ccc(O)c2ncccc12	-9%	?	-11%	?	?	i
Oc1ccc(C=NNc2ccccn2)c(O)c1	1%	?	-27%	-6%	?	?
Cc1cc(SCC(=O)Nc2cccc(S(=O)(=O)NC3=NCCCCC3)c2)nc2ccccc12	-35%	·	0%	11µM*	-8%	i
CCOC(=O)c1cc(S(=O)(=O)Nc2ccccc2OCC)[nH]n1	-24%	4%	·	-17%	·	i
CCOc1ccc2nc(NC(=S)NCc3ccccc3)sc2c1	-28%	-13%	?	-6%	4µM*	i
